Where a name gives a salt, the structure may show the parent alone. ± gives the standard deviation of the averaged measurements.
Columns and labels:
Assay in all cases: growth (OD600 after 10 h); higher = more growth (less inhibition)
[1] = tested on: E. coli TESEC Alr+ wild-type control; conditions: compound 0.1 mM; raw OD600 reference: median of DMSO wells 0.241, cell-free background 0.041
Experimental: (§1)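 TESEC Mtb Alr E. coli, or the Alr+ wild-type control, in 384-well plates with Prestwick library compounds at 0.1 mM and 1% DMSO, across arabinose induction levels of 1E3 to 1E7 nM. Growth is read as OD600 after 10 h at 37 °C in triplicate biological replicates.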

E. coli TESEC Mtb Alr [2] = conditions: compound 0.1 mM
Experimental: as §1

E. coli TESEC Mtb Asd = conditions: compound 0.1 mM
Experimental: (§2)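 TESEC E. coli strains in which the native enzyme is deleted and replaced by arabinose-inducible Mtb Asd, DapB, CysH or TrpD, each grown in its selective medium. Strains were screened against the Prestwick library at 0.1 mM and 1% DMSO in 384-well format at low and high arabinose induction. Growth is read as OD600 after 10 h in triplicate.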

E. coli TESEC Mtb DapB = conditions: compound 0.1 mM
Experimental: as §2

[3] = tested on: E. coli TESEC Alr+ wild-type control; conditions: compound 0.1 mM; raw OD600 reference: median of DMSO wells 0.49, cell-free background 0.052
Experimental: (§3)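 TESEC Mtb Alr E. coli (ΔaraC ΔtolC ΔentC Δalr ΔdadX, arabinose-inducible Mtb Alr) or the Alr+ wild-type control strain, grown in defined M9-fructose medium without D-alanine in 96-well plates with Prestwick library compounds at 0.1 mM and 1% DMSO. Low Alr induction is 0.1 µM arabinose and high induction is 10 mM arabinose.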

E. coli TESEC Mtb Alr [4] = conditions: compound 0.1 mM; remark: listed apart in the source
Experimental: as §3

[5] = arabinose 1000 nM, raw OD600 reference: median of DMSO wells 0.294, cell-free background 0.041
[6] = arabinose 10000 nM, raw OD600 reference: median of DMSO wells 0.264, cell-free background 0.041
[7] = arabinose 100000 nM, raw OD600 reference: median of DMSO wells 0.201, cell-free background 0.041
[8] = arabinose 1000000 nM, raw OD600 reference: median of DMSO wells 0.193, cell-free background 0.041
[9] = arabinose 10000000 nM, raw OD600 reference: median of DMSO wells 0.146, cell-free background 0.041
[10] = arabinose induction (level): High, raw OD600 reference: median of DMSO wells 0.331, cell-free background 0.041
[11] = arabinose induction (level): Low, raw OD600 reference: median of DMSO wells 0.417, cell-free background 0.041
[12] = arabinose induction (level): High, raw OD600 reference: median of DMSO wells […], cell-free background 0.041
[13] = arabinose induction (level): Low, raw OD600 reference: median of DMSO wells 0.227, cell-free background 0.041
[14] = arabinose 100 nM, raw OD600 reference: median of DMSO wells 0.413, cell-free background 0.052
[15] = arabinose 10000000 nM, raw OD600 reference: median of DMSO wells […], cell-free background 0.052

Row | SMILES | growth [1] | growth (E. coli TESEC Mtb Alr [2]; [5]) | growth (E. coli TESEC Mtb Alr [2]; [6]) | growth (E. coli TESEC Mtb Alr [2]; [7]) | growth (E. coli TESEC Mtb Alr [2]; [8]) | growth (E. coli TESEC Mtb Alr [2]; [9]) | growth (E. coli TESEC Mtb Asd; [10]) | growth (E. coli TESEC Mtb Asd; [11]) | growth (E. coli TESEC Mtb DapB; [12]) | growth (E. coli TESEC Mtb DapB; [13]) | growth [3] | growth (E. coli TESEC Mtb Alr [4]; [14]) | growth (E. coli TESEC Mtb Alr [4]; [15])
1 | COc1cc(C(=O)OCCCN2CCCN(CCCOC(=O)c3cc(OC)c(OC)c(OC)c3)CC2)cc(OC)c1OC [Dilazep dihydrochloride] | 0.174 ± 0.0063 | 0.264 ± 0.034 | 0.291 ± 0.0076 | 0.18 ± 0.0077 | 0.118 ± 0.0022 | 0.154 ± 0.0029 | 0.232 ± 0.023 | 0.35 ± 0.051 | 0.171 ± 0.013 | 0.211 ± 0.034 | 0.416 ± 0.034 | 0.417 ± 0.012 | 0.316 ± 0.029
2 | CC(=O)OC[C@H]1O[C@@H]([S-])[C@H](OC(C)=O)[C@@H](OC(C)=O)[C@@H]1OC(C)=O.CCP(CC)CC.[Au+] [Auranofin] | 0.0481 ± 0.0033 | 0.04847 ± 0.00021 | 0.0451 ± 0.00026 | 0.0634 ± 0.012 | 0.0436 ± 0.00056 | 0.0467 ± 0.00053 | 0.0525 ± 0.0026 | 0.0514 ± 0.0016 | 0.0674 ± 0.019 | 0.111 ± 0.019 | 0.059 ± 0.00026 | 0.0775 ± 0.008 | 0.056 ± 0.00069
3 | N[C@@H](C(=O)N[C@@H]1C(=O)N2C(C(=O)O)=C(Cl)CC[C@H]12)c1ccccc1 [Loracarbef] | 0.251 ± 0.0037 | 0.318 ± 0.0031 | 0.224 ± 0.0093 | 0.211 ± 0.024 | 0.175 ± 0.0071 | 0.151 ± 0.0052 | 0.362 ± 0.016 | 0.411 ± 0.0062 | 0.226 ± 0.017 | 0.234 ± 0.014 | 0.529 ± 0.067 | 0.0487 ± 0.0051 | 0.324 ± 0.024
4 | CCC1(c2ccccc2)C(=O)NCNC1=O [Primidone] | 0.243 ± 0.011 | 0.296 ± 0.0094 | 0.255 ± 0.0076 | 0.201 ± 0.012 | 0.18 ± 0.0097 | 0.144 ± 0.0039 | 0.448 ± 0.024 | 0.463 ± 0.043 | 0.208 ± 0.014 | 0.249 ± 0.013 | 0.567 ± 0.028 | 0.408 ± 0.015 | 0.333 ± 0.0042
5 | CNCCc1ccccn1 [Betahistine mesylate] | 0.251 ± 0.0026 | 0.302 ± 0.006 | 0.269 ± 0.0066 | 0.243 ± 0.047 | 0.182 ± 0.0047 | 0.164 ± 0.005 | 0.299 ± 0.087 | 0.4 ± 0.042 | 0.217 ± 0.025 | 0.25 ± 0.017 | 0.557 ± 0.1 | 0.408 ± 0.014 | 0.319 ± 0.025
6 | C=C1c2c(Cl)ccc(O)c2C(O)=C2C(=O)[C@]3(O)C(O)=C(C(N)=O)C(=O)[C@@H](N(C)C)[C@@H]3[C@@H](O)[C@H]12.O=C(O)c1cc(S(=O)(=O)O)ccc1O [Meclocycline sulfosalicylate] | 0.0437 ± 0.0018 | 0.0465 ± 0.0035 | 0.04467 ± 0.00042 | 0.047 ± 0.001 | 0.04453 ± 0.00031 | 0.0463 ± 0.0019 | 0.0721 ± 0.0074 | 0.0594 ± 0.0053 | 0.156 ± 0.089 | 0.05473 ± 0.00042 | 0.05223 ± 0.00012 | 0.0611 ± 0.00062 | 0.0561 ± 0.00065
7 | NC[C@@H]1O[C@H](O[C@H]2[C@@H](O)[C@H](O[C@@H]3[C@@H](O)[C@H](N)C[C@H](N)[C@H]3O[C@H]3O[C@H](CN)[C@@H](O)[C@H](O)[C@H]3N)O[C@@H]2CO)[C@H](N)[C@@H](O)[C@@H]1O [Neomycin sulfate] | 0.249 ± 0.0054 | 0.305 ± 0.009 | 0.287 ± 0.0035 | 0.219 ± 0.015 | 0.19 ± 0.005 | 0.163 ± 0.0028 | 0.271 ± 0.043 | 0.389 ± 0.021 | 0.187 ± 0.018 | 0.245 ± 0.041 | 0.453 ± 0.037 | 0.4232 ± 0.0036 | 0.343 ± 0.013
8 | CCOC1O[C@H]([C@@H](COCc2ccccc2)OCc2ccccc2)[C@H](OCc2ccccc2)[C@H]1O (stereo partly drawn) [Tribenoside] | 0.23 ± 0.005 | 0.29 ± 0.008 | 0.255 ± 0.015 | 0.148 ± 0.0075 | 0.0915 ± 0.0035 | 0.154 ± 0.0022 | 0.214 ± 0.023 | 0.199 ± 0.015 | 0.155 ± 0.0039 | 0.155 ± 0.016 | 0.374 ± 0.015 | 0.378 ± 0.0058 | 0.0944 ± 0.017
9 | Cc1ccc(S(=O)(=O)NC(=O)NN2CCCCCC2)cc1 [Tolazamide] | 0.256 ± 0.0047 | 0.293 ± 0.0069 | 0.281 ± 0.005 | 0.249 ± 0.0083 | 0.186 ± 0.012 | 0.17 ± 0.0032 | 0.293 ± 0.026 | 0.414 ± 0.05 | 0.214 ± 0.0044 | 0.235 ± 0.015 | 0.482 ± 0.053 | 0.398 ± 0.017 | 0.354 ± 0.014
10 | CCOC(=O)n1ccn(C)c1=S [Carbimazole] | 0.239 ± 0.0029 | 0.297 ± 0.0079 | 0.27 ± 0.012 | 0.192 ± 0.0037 | 0.212 ± 0.0081 | 0.145 ± 0.0022 | 0.346 ± 0.079 | 0.284 ± 0.037 | 0.216 ± 0.011 | 0.239 ± 0.025 | 0.607 ± 0.05 | 0.424 ± 0.011 | 0.407 ± 0.0073
11 | c1ccc2c(c1)CCCC2C1=NCCN1 (stereo not drawn) [Tetrahydrozoline hydrochloride] | 0.237 ± 0.0097 | 0.297 ± 0.012 | 0.247 ± 0.0046 | 0.184 ± 0.015 | 0.174 ± 0.0044 | 0.14 ± 0.0055 | 0.435 ± 0.062 | 0.437 ± 0.03 | 0.203 ± 0.018 | 0.226 ± 0.031 | 0.479 ± 0.063 | 0.4131 ± 0.0035 | 0.343 ± 0.01
12 | CN(Cc1ccc(C(C)(C)C)cc1)Cc1cccc2ccccc12 [Butenafine Hydrochloride] | 0.182 ± 0.0021 | 0.177 ± 0.0088 | 0.2 ± 0.0095 | 0.147 ± 0.0047 | 0.0789 ± 0.0012 | 0.116 ± 0.0035 | 0.204 ± 0.012 | 0.182 ± 0.019 | 0.15 ± 0.019 | 0.169 ± 0.02 | 0.399 ± 0.012 | 0.312 ± 0.013 | 0.11 ± 0.0097
13 | CC1=Nc2ccc(Cl)cc2S(=O)(=O)N1 [Diazoxide] | 0.244 ± 0.013 | 0.276 ± 0.018 | 0.271 ± 0.0032 | 0.209 ± 0.04 | 0.189 ± 0.01 | 0.146 ± 0.0083 | 0.369 ± 0.022 | 0.412 ± 0.032 | 0.199 ± 0.0067 | 0.245 ± 0.048 | 0.465 ± 0.041 | 0.4111 ± 0.0032 | 0.365 ± 0.034
14 | O=C(NC(Cc1cc(=O)[nH]c2ccccc12)C(=O)O)c1ccc(Cl)cc1 (stereo not drawn) [Rebamipide] | 0.26 ± 0.0077 | 0.314 ± 0.015 | 0.259 ± 0.0053 | 0.211 ± 0.01 | 0.196 ± 0.0026 | 0.146 ± 0.0044 | 0.312 ± 0.035 | 0.435 ± 0.058 | 0.221 ± 0.0038 | 0.244 ± 0.011 | 0.484 ± 0.068 | 0.409 ± 0.012 | 0.368 ± 0.014
15 | CCN(CC)CCCC(C)Nc1c2ccc(Cl)cc2nc2ccc(OC)cc12 (stereo not drawn) [Quinacrine dihydrochloride hydrate] | 0.0702 ± 0.00072 | 0.0775 ± 0.016 | 0.0444 ± 0.00085 | 0.104 ± 0.0031 | 0.04497 ± 0.00023 | 0.1 ± 0.0037 | 0.0701 ± 0.0057 | 0.0679 ± 0.006 | 0.156 ± 0.022 | 0.0986 ± 0.073 | 0.125 ± 0.049 | 0.421 ± 0.0083 | 0.222 ± 0.025
16 | Nc1c(Br)cc(Br)cc1CN[C@H]1CC[C@H](O)CC1 [Ambroxol hydrochloride] | 0.202 ± 0.0077 | 0.256 ± 0.014 | 0.283 ± 0.0086 | 0.18 ± 0.031 | 0.1617 ± 0.0016 | 0.149 ± 0.0085 | 0.168 ± 0.021 | 0.318 ± 0.06 | 0.204 ± 0.015 | 0.221 ± 0.029 | 0.626 ± 0.055 | 0.406 ± 0.0096 | 0.312 ± 0.015
